From the supplement of paper PMC13380429
Counter-ions that a name gives are not always drawn.

Tested on: Vero E6 infected with SARS-CoV-2
Experiment: inhibition of SARS-CoV-2 cytopathic effect; higher = more antiviral protection, active = above 15
Conditions: 48 h

Measured: inhibition of SARS-CoV-2 cytopathic effect

N#CSc1cc(SC#N)c(N)nc1N
inactive: 1 nM -1.78% | 8.33 nM 0.62% | 100 nM 3.56% | 833.33 nM 0.7% | 10000 nM 11.2%

N=C(Nc1ccccc1)Nc1ccccc1 [diphenylguanidine]
inactive: 1 nM -3.55% | 8.33 nM -2.37% | 100 nM -2.77% | 833.33 nM -0.58% | 10000 nM 2.16%

Nc1ncnc2c1ncn2[C@@H]1O[C@H](COP(=O)(O)O)[C@@H](O)[C@H]1O [adenosine-phosphate]
inactive: 1 nM -6.5% | 8.33 nM -1.98% | 100 nM -4.25% | 833.33 nM -3.83% | 10000 nM -12.6%

CN(C)CCOc1ccc(/C(=C(/CCCl)c2ccccc2)c2ccccc2)cc1 [Toremifene citrate]
inactive: 1 nM 0.8% | 8.33 nM 0.55% | 100 nM -0.55% | 833.33 nM 0.65% | 10000 nM 3.86%

COC(=O)N1CC[C@@H]2[C@H]1CCC[C@@]2(O)C#Cc1cccc(C)c1 [mavoglurant]
inactive: 1 nM 0.66% | 8.33 nM -0.18% | 100 nM 2.27% | 833.33 nM -1.9% | 10000 nM -0.19%

CCN1CCN(c2cc(-c3ccc(F)cc3)c3c(n2)CCCCCC3)CC1 [blonanserin]
inactive: 1 nM 3.34% | 8.33 nM 2.25% | 100 nM -2.9% | 833.33 nM -0.44% | 10000 nM -3.59%

O=c1[nH]c(=O)c2ccccc2o1 [carsalam]
inactive: 1 nM -1.46% | 8.33 nM 0.95% | 100 nM 4.79% | 833.33 nM 0.99% | 10000 nM 4.32%

Cc1ccc(NC(=O)CCCCCC(=O)Nc2ccccc2N)cc1
inactive: 1 nM 2.4% | 8.33 nM 1.59% | 100 nM 0.54% | 833.33 nM 1.31% | 10000 nM 3.57%

O=S(=O)(O)c1cc(I)c(O)c2ncccc12 [chiniofon]
inactive: 1 nM -0.29% | 8.33 nM -0.47% | 100 nM -0.93% | 833.33 nM 3.44% | 10000 nM -0.39%

CC1(C)CC(=O)c2c(C(F)(F)F)nn(-c3ccc(C(N)=O)c(N[C@H]4CC[C@H](OC(=O)CN)CC4)c3)c2C1
inactive: 1 nM -1.61% | 8.33 nM 1.43% | 100 nM 2.1% | 833.33 nM -2.15% | 10000 nM -0.73%

CCn1cnc(C(=O)NC)c1C(=O)NC [ethimizol]
inactive: 1 nM -1.81% | 8.33 nM 0.39% | 100 nM -1.18% | 833.33 nM 1.42% | 10000 nM 1.32%

Nc1n[nH]c2nnc(-c3c(-c4ccccc4)nn4ccccc34)cc12
inactive: 1 nM 0.55% | 8.33 nM -0.27% | 100 nM -1.29% | 833.33 nM 1.74% | 10000 nM -2.81%

CCC(COC(=O)c1cc(OC)c(OC)c(OC)c1)(c1ccccc1)N(C)C (stereo not given) [trimebutine]
inactive: 1 nM -4.71% | 8.33 nM -2.14% | 100 nM -2.65% | 833.33 nM -0.31% | 10000 nM 2.51%

COc1cc(OC)c(C(=O)CCCN2CCCC2)c(OC)c1 [buflomedil]
inactive: 1 nM 1.62% | 8.33 nM 0.64% | 100 nM 4.02% | 833.33 nM 3.26% | 10000 nM 1.28%

CC(C)Oc1ccc2c(=O)c3cc(C(=O)O)ccc3oc2c1
inactive: 1 nM -2.35% | 8.33 nM -1.43% | 100 nM -1.13% | 833.33 nM -1.68% | 10000 nM -1%

O=C(NN1C(=O)[C@@H]2[C@@H]3C=C[C@@H]([C@H]4C[C@@H]34)[C@@H]2C1=O)c1ccc(C(F)(F)F)cc1 [tecovirimat]
inactive: 1 nM 1.41% | 8.33 nM 2.44% | 100 nM 2.71% | 833.33 nM 0.04% | 10000 nM -0.46%

CC(=O)O[C@]1(C(C)=O)CC[C@H]2[C@@H]3C[C@H](C)C4=CC(=O)CC[C@]4(C)[C@H]3CC[C@@]21C [medroxyprogesterone-acetate]
inactive: 1 nM 1.02% | 8.33 nM 0.71% | 100 nM -1.14% | 833.33 nM 2.58% | 10000 nM 6.49%

O=C(Nc1ccc(N2CCC(C(=O)N3CCOCC3)CC2)cc1)c1cnc(Oc2ccccc2)nc1
inactive: 1 nM 0.64% | 8.33 nM 1.26% | 100 nM 2.38% | 833.33 nM 1.19% | 10000 nM -0.78%

CCC(C)(C)C(=O)O[C@H]1C[C@@H](C)C=C2C=C[C@H](C)[C@H](CC[C@@H]3C[C@@H](O)CC(=O)O3)[C@H]21 [simvastatin]
inactive: 1 nM -3.26% | 8.33 nM 0.13% | 100 nM -0.41% | 833.33 nM -0.83% | 10000 nM 5.01%
